This note sets out measurements from PMC7862700, “An all-to-all approach to the identification of sequence-specific readers for epigenetic DNA modifications on cytosine”.

Common to all, as to assay: DAPPL (digital affinity profiling via proximity ligation, sequencing); 10 mM Tris-HCl pH 7.5, 50 mM NaCl, 1 mM DTT, 4% glycerol, room temperature, 30 min; GST-TFs on glutathione beads, 16-mer random dsDNA library, 0.1% formaldehyde crosslink after washing; high values mean tight binding
Common to all, as to details: protein: recombinant; tags: N-terminal GST; dsDNA, one strand shown

Assay [1] deals with T1, FLI1 (Homo sapiens, UniProt Q01543 1-452).
T1 sequence: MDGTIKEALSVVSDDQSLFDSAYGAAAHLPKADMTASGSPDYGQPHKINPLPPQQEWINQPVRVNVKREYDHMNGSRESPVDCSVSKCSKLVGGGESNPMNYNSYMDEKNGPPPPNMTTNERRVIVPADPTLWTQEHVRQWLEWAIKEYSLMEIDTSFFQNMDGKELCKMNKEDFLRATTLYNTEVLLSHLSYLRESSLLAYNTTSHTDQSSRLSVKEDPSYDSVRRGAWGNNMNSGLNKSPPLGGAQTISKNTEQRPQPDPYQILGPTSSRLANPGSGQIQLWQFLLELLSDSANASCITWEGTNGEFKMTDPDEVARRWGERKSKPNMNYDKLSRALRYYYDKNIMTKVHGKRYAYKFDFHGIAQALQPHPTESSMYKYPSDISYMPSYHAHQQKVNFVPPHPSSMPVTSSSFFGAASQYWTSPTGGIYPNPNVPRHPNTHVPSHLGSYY
Put shortly: (§1)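 GST fusions of human transcription factors were expressed in yeast and captured with glutathione beads. Once given DNA barcodes and pooled alongside a tag-only sample, they were incubated for 30 min at room temperature with 200 nmole of a random double-stranded 16-mer DNA library in Tris/NaCl/DTT/glycerol buffer, then washed, crosslinked (0.1% formaldehyde), proximity-ligated, PCR-amplified and sequenced on an Illumina NextSeq500. The binding signal of each hexamer is its read frequency for a factor divided by its frequency for the tag-only sample.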

Assay [2] concerns the target T2, ELK1 (Homo sapiens, UniProt P19419 1-428).
T2 sequence: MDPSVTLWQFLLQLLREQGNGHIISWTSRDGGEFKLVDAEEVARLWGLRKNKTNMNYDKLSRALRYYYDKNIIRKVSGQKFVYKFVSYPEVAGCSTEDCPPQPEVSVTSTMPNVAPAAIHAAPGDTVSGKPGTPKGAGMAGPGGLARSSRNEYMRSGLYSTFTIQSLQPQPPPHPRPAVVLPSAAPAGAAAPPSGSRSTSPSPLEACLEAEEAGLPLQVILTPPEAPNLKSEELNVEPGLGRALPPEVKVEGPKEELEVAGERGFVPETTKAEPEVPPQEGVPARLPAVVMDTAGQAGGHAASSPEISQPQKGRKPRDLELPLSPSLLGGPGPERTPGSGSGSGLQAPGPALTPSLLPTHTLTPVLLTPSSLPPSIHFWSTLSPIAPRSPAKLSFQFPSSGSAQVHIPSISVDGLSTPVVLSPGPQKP
Put shortly: as §1

Assay [3] concerns the target T3, GABPA (Homo sapiens, UniProt Q06546 1-454).
T3 sequence: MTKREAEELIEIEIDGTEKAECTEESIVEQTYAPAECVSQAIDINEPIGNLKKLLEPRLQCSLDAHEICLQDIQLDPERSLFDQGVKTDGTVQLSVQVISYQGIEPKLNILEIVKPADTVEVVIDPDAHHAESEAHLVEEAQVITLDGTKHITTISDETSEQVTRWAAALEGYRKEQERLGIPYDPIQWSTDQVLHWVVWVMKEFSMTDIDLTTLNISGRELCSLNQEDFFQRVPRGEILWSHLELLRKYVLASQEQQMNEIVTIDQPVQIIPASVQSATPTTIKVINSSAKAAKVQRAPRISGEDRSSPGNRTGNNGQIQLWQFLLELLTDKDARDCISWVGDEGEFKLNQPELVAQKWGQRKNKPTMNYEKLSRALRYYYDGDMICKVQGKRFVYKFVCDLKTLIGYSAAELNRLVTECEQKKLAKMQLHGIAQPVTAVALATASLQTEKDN
A digest of the protocol: as §1

Assay [4] deals with T4, ERG (Homo sapiens, UniProt P11308 1-479).
T4 sequence: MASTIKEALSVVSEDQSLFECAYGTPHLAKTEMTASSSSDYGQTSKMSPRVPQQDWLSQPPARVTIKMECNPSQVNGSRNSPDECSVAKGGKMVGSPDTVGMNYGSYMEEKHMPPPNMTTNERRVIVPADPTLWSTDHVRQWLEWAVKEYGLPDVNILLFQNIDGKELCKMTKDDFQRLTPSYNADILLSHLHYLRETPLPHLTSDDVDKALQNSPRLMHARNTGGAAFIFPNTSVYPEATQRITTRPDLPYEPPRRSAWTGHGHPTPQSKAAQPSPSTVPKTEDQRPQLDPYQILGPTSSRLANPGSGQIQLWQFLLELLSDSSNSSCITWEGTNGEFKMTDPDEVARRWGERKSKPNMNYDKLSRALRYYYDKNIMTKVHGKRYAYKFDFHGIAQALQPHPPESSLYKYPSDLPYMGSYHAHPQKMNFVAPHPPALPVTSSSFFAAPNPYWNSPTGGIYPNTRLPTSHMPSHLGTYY
A digest of the protocol: as §1

Assay [5] addresses ELF1 (Homo sapiens, UniProt P32519 1-619). Put shortly:
as §1

In assay [6] the target is T5, EHF (Homo sapiens, UniProt Q9NZC4 1-300).
T5 sequence: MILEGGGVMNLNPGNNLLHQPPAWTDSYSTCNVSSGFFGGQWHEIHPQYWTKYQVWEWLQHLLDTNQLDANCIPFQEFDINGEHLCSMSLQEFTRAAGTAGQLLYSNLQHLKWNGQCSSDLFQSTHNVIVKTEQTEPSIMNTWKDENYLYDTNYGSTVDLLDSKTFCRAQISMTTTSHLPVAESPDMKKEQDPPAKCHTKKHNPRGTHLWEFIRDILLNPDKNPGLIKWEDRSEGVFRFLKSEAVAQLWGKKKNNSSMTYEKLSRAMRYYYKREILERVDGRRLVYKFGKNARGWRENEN
A digest of the protocol:
as §1

Assay [7] concerns the target SPI1 (Homo sapiens, UniProt P17947 1-270). Put shortly: as §1
Assay [8] has as its target SPIB (Homo sapiens, UniProt Q01892 1-262). Put shortly: as §1
Assay [9] deals with T6, ELK3 (Homo sapiens, UniProt P41970 1-407).
T6 sequence: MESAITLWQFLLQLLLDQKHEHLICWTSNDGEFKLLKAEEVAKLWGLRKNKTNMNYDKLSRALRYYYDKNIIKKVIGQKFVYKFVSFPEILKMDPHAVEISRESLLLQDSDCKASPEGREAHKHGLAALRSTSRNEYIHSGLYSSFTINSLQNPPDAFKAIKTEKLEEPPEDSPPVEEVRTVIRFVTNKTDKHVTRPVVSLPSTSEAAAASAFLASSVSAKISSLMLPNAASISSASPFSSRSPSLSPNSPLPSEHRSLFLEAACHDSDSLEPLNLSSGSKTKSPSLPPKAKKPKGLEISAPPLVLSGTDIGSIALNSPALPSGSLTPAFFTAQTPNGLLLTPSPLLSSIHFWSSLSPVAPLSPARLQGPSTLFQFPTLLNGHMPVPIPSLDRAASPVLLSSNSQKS
Put shortly:
as §1

Assay [10] deals with T7, FEV (Homo sapiens, UniProt Q99581 1-238).
T7 sequence: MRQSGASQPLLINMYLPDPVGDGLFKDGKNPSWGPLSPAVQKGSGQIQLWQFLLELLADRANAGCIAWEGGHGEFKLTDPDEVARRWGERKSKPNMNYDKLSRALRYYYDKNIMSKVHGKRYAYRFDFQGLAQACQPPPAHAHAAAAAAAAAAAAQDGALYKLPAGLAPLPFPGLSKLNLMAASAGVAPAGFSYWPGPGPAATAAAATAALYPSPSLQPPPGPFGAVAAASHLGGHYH
Put shortly:
as §1

The target of assay [11] is ETV5 (Homo sapiens, UniProt P41161 1-510). Put shortly: as §1
ETV5, sequence (P41161 whole entry): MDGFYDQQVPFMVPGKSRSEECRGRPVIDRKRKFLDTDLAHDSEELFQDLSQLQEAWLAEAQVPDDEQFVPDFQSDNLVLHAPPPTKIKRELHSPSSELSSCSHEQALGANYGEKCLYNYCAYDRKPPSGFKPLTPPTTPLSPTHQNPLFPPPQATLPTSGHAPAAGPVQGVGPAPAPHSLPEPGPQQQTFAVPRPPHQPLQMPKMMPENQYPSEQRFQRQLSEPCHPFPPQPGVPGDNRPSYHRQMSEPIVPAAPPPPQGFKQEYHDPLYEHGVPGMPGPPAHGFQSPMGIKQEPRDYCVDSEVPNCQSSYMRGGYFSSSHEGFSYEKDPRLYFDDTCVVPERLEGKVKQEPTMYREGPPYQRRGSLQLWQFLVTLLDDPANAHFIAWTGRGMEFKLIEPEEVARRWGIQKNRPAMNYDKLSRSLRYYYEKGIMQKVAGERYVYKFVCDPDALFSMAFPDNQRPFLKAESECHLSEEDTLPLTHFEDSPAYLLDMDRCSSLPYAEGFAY
Assay [12] addresses T8, SPIC (Homo sapiens, UniProt Q8N5J4 1-248).
T8 sequence: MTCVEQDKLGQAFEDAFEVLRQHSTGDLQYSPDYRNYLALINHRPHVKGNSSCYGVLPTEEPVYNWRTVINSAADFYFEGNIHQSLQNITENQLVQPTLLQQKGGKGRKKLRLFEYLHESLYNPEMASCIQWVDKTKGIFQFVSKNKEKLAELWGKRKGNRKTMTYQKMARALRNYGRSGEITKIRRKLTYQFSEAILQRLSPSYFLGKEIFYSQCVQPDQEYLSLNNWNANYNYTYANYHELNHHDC
Put shortly: as §1

In assay [13] the target is ELF4 (Homo sapiens, UniProt Q99607 1-663). A digest of the protocol:
as §1

Assay [14] has as its target T9, ELK4 (Homo sapiens, UniProt P28324-2 1-405).
T9 sequence: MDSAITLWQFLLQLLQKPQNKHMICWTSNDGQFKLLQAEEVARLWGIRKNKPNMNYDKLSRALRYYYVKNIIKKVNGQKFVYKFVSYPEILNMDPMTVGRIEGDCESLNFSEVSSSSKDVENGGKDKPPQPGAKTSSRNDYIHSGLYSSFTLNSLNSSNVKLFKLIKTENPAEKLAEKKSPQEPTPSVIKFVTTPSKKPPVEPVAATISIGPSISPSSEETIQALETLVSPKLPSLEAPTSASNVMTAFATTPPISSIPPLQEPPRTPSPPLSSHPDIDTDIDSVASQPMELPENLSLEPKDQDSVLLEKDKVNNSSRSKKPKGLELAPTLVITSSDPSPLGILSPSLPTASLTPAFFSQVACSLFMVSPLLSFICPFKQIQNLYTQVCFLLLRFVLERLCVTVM
Put shortly: as §1

Assay [15] deals with T10, ETV2 (Homo sapiens, UniProt O00321 1-342).
T10 sequence: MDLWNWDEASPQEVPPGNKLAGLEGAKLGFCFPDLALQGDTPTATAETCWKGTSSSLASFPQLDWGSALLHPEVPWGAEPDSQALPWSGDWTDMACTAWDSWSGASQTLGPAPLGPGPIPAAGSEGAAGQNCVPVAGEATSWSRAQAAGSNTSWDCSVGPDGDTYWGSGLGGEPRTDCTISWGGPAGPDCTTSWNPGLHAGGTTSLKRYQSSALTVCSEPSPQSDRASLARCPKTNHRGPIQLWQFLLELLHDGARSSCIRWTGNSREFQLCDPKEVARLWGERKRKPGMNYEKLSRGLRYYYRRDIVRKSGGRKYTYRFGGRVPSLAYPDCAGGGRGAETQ
Put shortly:
as §1

Assay [16] addresses T11, ELF3 (Homo sapiens, UniProt P78545 1-371).
T11 sequence: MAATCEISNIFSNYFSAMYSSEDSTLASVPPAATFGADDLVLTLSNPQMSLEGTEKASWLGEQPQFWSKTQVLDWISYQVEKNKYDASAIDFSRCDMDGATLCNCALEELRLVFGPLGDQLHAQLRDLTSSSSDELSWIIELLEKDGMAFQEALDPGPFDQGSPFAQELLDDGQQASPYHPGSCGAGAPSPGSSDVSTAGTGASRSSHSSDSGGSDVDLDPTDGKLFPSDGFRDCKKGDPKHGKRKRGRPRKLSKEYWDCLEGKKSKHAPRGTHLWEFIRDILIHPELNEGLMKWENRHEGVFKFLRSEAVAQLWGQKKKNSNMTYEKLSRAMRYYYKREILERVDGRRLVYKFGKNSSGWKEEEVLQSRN
Put shortly: as §1

For assay [17], the target named is ETV1 (Homo sapiens, UniProt P50549 1-477). A digest of the protocol: as §1
ETV1, sequence (P50549 whole entry): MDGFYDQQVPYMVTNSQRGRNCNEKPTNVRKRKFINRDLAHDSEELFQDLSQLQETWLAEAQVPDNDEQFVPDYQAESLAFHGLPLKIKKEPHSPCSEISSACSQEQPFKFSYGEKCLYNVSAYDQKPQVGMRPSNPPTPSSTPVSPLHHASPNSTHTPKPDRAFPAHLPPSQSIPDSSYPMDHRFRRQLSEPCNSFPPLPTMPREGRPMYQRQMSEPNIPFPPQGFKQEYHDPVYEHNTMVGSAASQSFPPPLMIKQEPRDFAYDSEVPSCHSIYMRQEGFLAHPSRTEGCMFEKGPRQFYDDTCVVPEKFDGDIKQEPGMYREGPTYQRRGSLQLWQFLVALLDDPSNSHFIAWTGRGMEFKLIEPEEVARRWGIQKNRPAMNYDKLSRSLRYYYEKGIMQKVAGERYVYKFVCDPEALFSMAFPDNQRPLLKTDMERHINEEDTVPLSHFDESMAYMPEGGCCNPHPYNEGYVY

ELF1, sequence (P32519 whole entry): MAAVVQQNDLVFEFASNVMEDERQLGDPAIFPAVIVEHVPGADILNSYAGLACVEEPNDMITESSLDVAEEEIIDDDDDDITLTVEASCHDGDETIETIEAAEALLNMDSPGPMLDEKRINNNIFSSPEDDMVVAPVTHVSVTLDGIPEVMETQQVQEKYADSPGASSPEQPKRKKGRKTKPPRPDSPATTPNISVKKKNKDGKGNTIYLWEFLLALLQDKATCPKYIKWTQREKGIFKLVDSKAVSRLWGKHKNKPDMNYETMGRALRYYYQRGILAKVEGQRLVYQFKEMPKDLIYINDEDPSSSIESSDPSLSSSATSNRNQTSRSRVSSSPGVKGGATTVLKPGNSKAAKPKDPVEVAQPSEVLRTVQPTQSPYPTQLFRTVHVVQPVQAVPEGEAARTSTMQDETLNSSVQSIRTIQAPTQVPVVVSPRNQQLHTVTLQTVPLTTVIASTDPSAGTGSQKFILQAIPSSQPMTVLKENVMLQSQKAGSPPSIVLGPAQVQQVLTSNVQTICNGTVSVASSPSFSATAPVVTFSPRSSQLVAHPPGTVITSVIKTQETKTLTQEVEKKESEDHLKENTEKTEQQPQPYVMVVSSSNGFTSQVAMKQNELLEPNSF
ELF4, sequence (Q99607 whole entry): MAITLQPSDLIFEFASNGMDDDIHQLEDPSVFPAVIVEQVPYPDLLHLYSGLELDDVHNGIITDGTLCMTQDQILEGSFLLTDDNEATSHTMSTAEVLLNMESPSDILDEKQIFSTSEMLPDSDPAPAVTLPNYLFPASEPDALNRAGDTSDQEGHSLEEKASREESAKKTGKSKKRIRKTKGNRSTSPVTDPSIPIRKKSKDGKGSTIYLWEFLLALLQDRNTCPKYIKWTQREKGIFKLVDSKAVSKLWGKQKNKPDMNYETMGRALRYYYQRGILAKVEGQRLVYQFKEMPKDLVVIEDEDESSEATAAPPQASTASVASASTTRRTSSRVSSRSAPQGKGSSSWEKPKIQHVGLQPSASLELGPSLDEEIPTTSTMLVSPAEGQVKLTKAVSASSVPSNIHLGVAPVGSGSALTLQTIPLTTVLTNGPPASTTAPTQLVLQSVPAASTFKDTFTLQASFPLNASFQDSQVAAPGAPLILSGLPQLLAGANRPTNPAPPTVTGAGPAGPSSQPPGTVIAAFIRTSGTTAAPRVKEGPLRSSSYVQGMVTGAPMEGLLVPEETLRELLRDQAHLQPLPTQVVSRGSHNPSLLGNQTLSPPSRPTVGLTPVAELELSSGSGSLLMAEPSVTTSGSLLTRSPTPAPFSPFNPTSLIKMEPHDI
SPIB, sequence (Q01892 whole entry): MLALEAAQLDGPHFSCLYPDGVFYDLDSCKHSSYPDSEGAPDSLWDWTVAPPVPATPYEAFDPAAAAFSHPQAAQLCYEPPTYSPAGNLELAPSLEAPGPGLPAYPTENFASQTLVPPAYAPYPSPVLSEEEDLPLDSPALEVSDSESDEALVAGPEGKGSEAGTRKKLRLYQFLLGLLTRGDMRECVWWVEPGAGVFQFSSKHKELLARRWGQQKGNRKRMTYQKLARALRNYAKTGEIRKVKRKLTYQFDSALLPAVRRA

As for CATATC, the binding signal in assay [1] is 1.25 fold enrichment (6-mer frequency, TF over GST control); in assay [2], 1.39 fold enrichment (6-mer frequency, TF over GST control); in assay [3], 1.26 fold enrichment (6-mer frequency, TF over GST control); in assay [4], 1.37 fold enrichment (6-mer frequency, TF over GST control); in assay [5], 1.32 fold enrichment (6-mer frequency, TF over GST control); in assay [6] it was 1.36 fold enrichment (6-mer frequency, TF over GST control). In addition, the binding signal in [7] is 1.3 fold enrichment (6-mer frequency, TF over GST control); in assay [8] it was 1.32 fold enrichment (6-mer frequency, TF over GST control); in [9] it was 1.34 fold enrichment (6-mer frequency, TF over GST control); in assay [10], 1.4 fold enrichment (6-mer frequency, TF over GST control); in [11], 1.36 fold enrichment (6-mer frequency, TF over GST control); in [12], 1.23 fold enrichment (6-mer frequency, TF over GST control). The binding signal in assay [13] was 1.29 fold enrichment (6-mer frequency, TF over GST control); in assay [14], 1.24 fold enrichment (6-mer frequency, TF over GST control); in assay [15], 1.41 fold enrichment (6-mer frequency, TF over GST control); in assay [16], 1.28 fold enrichment (6-mer frequency, TF over GST control); in [17], 1.41 fold enrichment (6-mer frequency, TF over GST control).

With AGCGAC, the binding signal is 1.09 fold enrichment (6-mer frequency, TF over GST control) in assay [1]; 1.15 fold enrichment (6-mer frequency, TF over GST control) in assay [2]; 1.09 fold enrichment (6-mer frequency, TF over GST control) in [3]; 1.23 fold enrichment (6-mer frequency, TF over GST control) in assay [4]; 1.17 fold enrichment (6-mer frequency, TF over GST control) in assay [5]; 1.23 fold enrichment (6-mer frequency, TF over GST control) in assay [6]. The binding signal in assay [7] is 1.06 fold enrichment (6-mer frequency, TF over GST control); in [8], 1.16 fold enrichment (6-mer frequency, TF over GST control); in [9], 1.04 fold enrichment (6-mer frequency, TF over GST control); in assay [10], 1.19 fold enrichment (6-mer frequency, TF over GST control); in assay [11], 1.13 fold enrichment (6-mer frequency, TF over GST control); in assay [12], 1.19 fold enrichment (6-mer frequency, TF over GST control). For the same sequence, the binding signal in [13] was 1.19 fold enrichment (6-mer frequency, TF over GST control); in [14], 1.25 fold enrichment (6-mer frequency, TF over GST control); in [15] it was 1.22 fold enrichment (6-mer frequency, TF over GST control); in [16] it was 1.01 fold enrichment (6-mer frequency, TF over GST control); in assay [17] it was 1.12 fold enrichment (6-mer frequency, TF over GST control).
